Non-standard residues stand in square brackets, D forms with d. Residues, ends and D or L forms follow the SMILES beside them. *: point of attachment. Butanoyl(4-(4-HOPh)) = O=C(CCCc1ccc(O)cc1)*
Test system: Plasmodium falciparum
Test: GSK_TCMDC: Inhibition of Plasmodium falciparum Dd2 in whole red blood cells, using parasite LDH activity as an index of growth. Test compounds present at 2uM
Type: functional

SMILES	Inhibition
CC(C)CNCc1ccc(-c2cccc(CN(CCN(C)C)C(=O)CCC3CCCC3)c2)cc1.O=C(O)C(F)(F)F	81%
O=C(NCc1cccs1)[C@H](Cc1ccccc1)Nc1ccnc(NCC2CCCCC2)n1.O=C(O)C(F)(F)F	67%
COc1ccccc1C(=O)C1CCCN(C(=O)c2ccccc2C(F)(F)F)C1 (configuration not stated)	84%
CC(C)[C@H](NC(=O)c1ccc(O)c(-c2cccc(C(F)(F)F)c2)c1)C(=O)NC1CCCc2ccccc21 (some centres not stated)	25%
Cc1cccc(C)c1C1CCN(CCCCNC(=O)c2cc3ccccc3[nH]2)CC1	18%
O=[N+]([O-])c1ccc(N/C(=N\c2ccccc2Br)NCCOc2ccccc2)c(O)c1	70%
COc1ccc(C(=O)NCc2ccccc2-c2ccc(C(C)(C)C)cc2)cc1O	97%
Cn1cc(C2CCN(CCCCNC(=O)c3ccc(C(=O)Nc4ccc(C#N)cc4)cc3)CC2)c2ccccc21	58%
Cc1cccc(C(=O)Nc2ccnc(N3CCC(N(C)Cc4cccc(O)c4)CC3)c2)c1.O=C(O)C(F)(F)F	41%
Cc1cccc(Nc2nc(C)cc(N3CCCN(CC4CCCCC4)CC3)n2)c1	21%
CC(C)CCNc1nc2ccccc2nc1Nc1cccc(C(F)(F)F)c1	99%
COc1cc(C2C(Oc3ccccc3)C(=O)N2Cc2ccc(F)cc2)cc(OC)c1OC (configuration not stated)	97%
CN1CCN(CCCSc2ccc3c(c2)ncn3-c2cc(OCc3ccccc3C(F)(F)F)c(C(N)=O)s2)CC1.O=CO	86%
CC1=C(C(=O)Nc2ccccc2)C(c2ccc([N+](=O)[O-])cc2)n2ncc(C(=O)Nc3ccccc3)c2N1 (configuration not stated)	68%
COc1ccc(CNCc2ccccc2)cc1-c1ccc(S(=O)(=O)NCCN2CCCC2)cc1.O=C(O)C(F)(F)F	39%
Cc1ncc(CN2CCC(C(=O)Nc3ccc(-c4nc5ccccc5o4)cc3)CC2)s1	92%
CCN(CC)CCCC(C)Nc1c2cc(OC)ccc2nc2cc(Cl)c([N+](=O)[O-])cc12 (configuration not stated)	89%
O=C(NCC(=O)N1CCC[C@H]1C(=O)O)[C@@H](Cc1ccccc1)NC(=O)[C@@H]1CCCN1C(=O)CCCc1ccc(O)cc1 ({Butanoyl(4-(4-HOPh))}-P[dF]GP-OH)	1%
O=C(CN1CCN(C(=O)c2ccco2)CC1)Nc1ccccc1Br	96%
CCCCN1CCN(Cc2cccc(NC(=O)c3ccc(Cl)c(Cl)c3)c2)CC1.O=C(O)C(F)(F)F	24%
CN(C)CCCN(C)c1cccc2c1nc(-c1cccnc1)n2CCNCc1ccccc1.O=C(O)C(F)(F)F	88%
Cc1cccc2nc(-c3cccc(-c4cccc(NC(=O)C(C)CN5CCN(C)CC5)c4)c3)[nH]c12 (configuration not stated)	99%
O=C(Nc1cccc(-c2ccc(-c3nc4cc(C(F)(F)F)ccc4[nH]3)cc2)c1)c1ccncc1	90%
O=C(Nc1cc(F)cc(F)c1)NC1CCN(CCCCCNC(=O)C2CC2c2ccc(Cl)c(Cl)c2)CC1 (configuration not stated)	6%
Nc1nc(O)c2c(n1)CCc1c(Br)cccc1-2	0%
CCOc1cc(C(=O)NCCN(CC)c2cccc(C)c2)ccc1-c1nc2cc(Cl)ccc2[nH]1	80%
COc1cccc2c(NN=Cc3ccc(Cl)cc3)ccnc12	39%

Test system: HepG2
Test: GSK_TCMDC: Percent inhibition of human HepG2 cell line. Test compounds present at 10uM.
Type: functional

SMILES	Inhibition
O=C(Nc1ccon1)c1cc(-c2cccnc2)nc2ccc(Br)cc12	7%
OC1CCC(Nc2ccc3ncc(-c4ccc5ccccc5c4)n3n2)CC1 (configuration not stated)	52%
CN(C)c1ccc(-c2csc(C(=O)NCC3CCN(CCC(C)(C)C)C3)c2)cc1.O=C(O)C(F)(F)F (configuration not stated)	29%
CCNc1cc(C(=O)N[C@@H](Cc2ccccc2)[C@H](O)CNC2(CCC(C)C)CC2)cc(N2CCCCS2(=O)=O)c1.Cl	6%
CC(C)c1sc(N2CCN(C)CC2)nc1C(=O)NCCc1ccc(Cl)c(Cl)c1.O=C(O)C(F)(F)F	10%
O=C(CC(=O)Nc1cc(Cl)cc(Cl)c1)Nc1cc(Cl)cc(Cl)c1	0%
CC(O)C1CCCCN1C(=O)c1cccc(-c2ccc(-c3nc4cc(C(F)(F)F)ccc4[nH]3)cc2)c1 (configuration not stated)	33%
CN(CCN)Cc1cccc(-c2cccc(-c3nc4cc(F)ccc4[nH]3)c2)c1.O=C(O)C(F)(F)F	20%
CCN1CCC(N(Cc2ccc(-c3ccc(C(F)(F)F)cc3)cc2)C(=O)Cn2c(CCc3cccc(F)c3F)cc(=O)c3ccccc32)CC1.O=C(O)C(O)C(O)C(=O)O	100%
CN1CCC(c2cc3c(cc2Br)CCN3C(=O)Nc2ccc(-c3ccncc3)c(Cl)c2)CC1	26%
Cc1nc(NC2=NCN(CCCN3CCOCC3)CN2)nc2c(C)cccc12	17%
Cc1cccc2[nH]c(-c3cc(-c4cn[nH]c4)cnc3N)nc12	37%
COc1ccc(C2CCN(CCCCNC(=O)c3ccc(NC(=O)c4ccc(Cl)cc4)cc3)C2)c(OC)c1 (configuration not stated)	18%
CC(C)CNCc1ccc(-c2cccc(CN(CCN(C)C)C(=O)CCC3CCCC3)c2)cc1.O=C(O)C(F)(F)F	56%
O=C(NCc1cccs1)[C@H](Cc1ccccc1)Nc1ccnc(NCC2CCCCC2)n1.O=C(O)C(F)(F)F	5%
COc1ccccc1C(=O)C1CCCN(C(=O)c2ccccc2C(F)(F)F)C1 (configuration not stated)	0%
CC(C)[C@H](NC(=O)c1ccc(O)c(-c2cccc(C(F)(F)F)c2)c1)C(=O)NC1CCCc2ccccc21 (some centres not stated)	2%
Cc1cccc(C)c1C1CCN(CCCCNC(=O)c2cc3ccccc3[nH]2)CC1	46%
O=[N+]([O-])c1ccc(N/C(=N\c2ccccc2Br)NCCOc2ccccc2)c(O)c1	6%
COc1ccc(C(=O)NCc2ccccc2-c2ccc(C(C)(C)C)cc2)cc1O	10%

SMILES	Inhibition
Cn1cc(C2CCN(CCCCNC(=O)c3ccc(C(=O)Nc4ccc(C#N)cc4)cc3)CC2)c2ccccc21	16%
Cc1cccc(C(=O)Nc2ccnc(N3CCC(N(C)Cc4cccc(O)c4)CC3)c2)c1.O=C(O)C(F)(F)F	7%
Cc1cccc(Nc2nc(C)cc(N3CCCN(CC4CCCCC4)CC3)n2)c1	20%
CC(C)CCNc1nc2ccccc2nc1Nc1cccc(C(F)(F)F)c1	12%
COc1cc(C2C(Oc3ccccc3)C(=O)N2Cc2ccc(F)cc2)cc(OC)c1OC (configuration not stated)	0%
CN1CCN(CCCSc2ccc3c(c2)ncn3-c2cc(OCc3ccccc3C(F)(F)F)c(C(N)=O)s2)CC1.O=CO	28%
CC1=C(C(=O)Nc2ccccc2)C(c2ccc([N+](=O)[O-])cc2)n2ncc(C(=O)Nc3ccccc3)c2N1 (configuration not stated)	9%
COc1ccc(CNCc2ccccc2)cc1-c1ccc(S(=O)(=O)NCCN2CCCC2)cc1.O=C(O)C(F)(F)F	38%
Cc1ncc(CN2CCC(C(=O)Nc3ccc(-c4nc5ccccc5o4)cc3)CC2)s1	0%
CCN(CC)CCCC(C)Nc1c2cc(OC)ccc2nc2cc(Cl)c([N+](=O)[O-])cc12 (configuration not stated)	12%
O=C(NCC(=O)N1CCC[C@H]1C(=O)O)[C@@H](Cc1ccccc1)NC(=O)[C@@H]1CCCN1C(=O)CCCc1ccc(O)cc1 ({Butanoyl(4-(4-HOPh))}-P[dF]GP-OH)	1%
O=C(CN1CCN(C(=O)c2ccco2)CC1)Nc1ccccc1Br	15%
CCCCN1CCN(Cc2cccc(NC(=O)c3ccc(Cl)c(Cl)c3)c2)CC1.O=C(O)C(F)(F)F	21%
CN(C)CCCN(C)c1cccc2c1nc(-c1cccnc1)n2CCNCc1ccccc1.O=C(O)C(F)(F)F	4%
Cc1cccc2nc(-c3cccc(-c4cccc(NC(=O)C(C)CN5CCN(C)CC5)c4)c3)[nH]c12 (configuration not stated)	17%
O=C(Nc1cccc(-c2ccc(-c3nc4cc(C(F)(F)F)ccc4[nH]3)cc2)c1)c1ccncc1	79%
O=C(Nc1cc(F)cc(F)c1)NC1CCN(CCCCCNC(=O)C2CC2c2ccc(Cl)c(Cl)c2)CC1 (configuration not stated)	49%
Nc1nc(O)c2c(n1)CCc1c(Br)cccc1-2	66%
CCOc1cc(C(=O)NCCN(CC)c2cccc(C)c2)ccc1-c1nc2cc(Cl)ccc2[nH]1	0%
COc1cccc2c(NN=Cc3ccc(Cl)cc3)ccnc12	26%
